# Data from the supplement of paper PMC9844399.
# Structures can show the parent of a compound that is named as a salt.
# System: HeLa
# Experiment: nuclear count per well, robust Z-score vs DMSO; higher = more cells (less toxicity)
# Conditions: 10 µM; 6 h
# 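For MALAT1 nuclear FISH intensity, robust Z-score vs DMSO in this document: High-content confocal imaging of branched-DNA amplified FISH in 384-well plates, Hoechst-defined nuclei, score is well value minus plate DMSO median over DMSO robust SD, four wells per compound.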
# 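For nuclear count per well, robust Z-score vs DMSO in this document: Hoechst-stained nuclei counted by automated confocal imaging of four fields per well in 384-well plates, with the robust Z-score based on the per-plate DMSO median and robust SD.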
row,SMILES,nuclear count per well
1,O=C(NCCCNc1nc(Nc2cccc(CN3CCOCC3)c2)ncc1C1CC1)C1CCC1,-2.72
2,N=C(N)NC(=O)c1nc(Cl)c(N)nc1N,0.294
3,Cn1c(=O)c2nc[nH]c2n(C)c1=O [Theophylline],0.245
4,COc1ccc([C@@H]2Sc3ccccc3N(CCN(C)C)C(=O)[C@@H]2OC(C)=O)cc1,0.374
5,COc1cc(C(C)=O)ccc1OCCCN1CCC(c2noc3cc(F)ccc23)CC1 [Iloperidone],0.0344
6,CC(CN(C)C)CN1c2ccccc2CCc2ccccc21 (centres undefined) [Trimipramine Maleate],-0.14
7,OCCn1cc(-c2ccc3c(c2)CC/C3=N\O)c(-c2ccncc2)n1,-1.12
8,CCOC(=O)[C@H](CCc1ccccc1)N[C@@H](C)C(=O)N1Cc2ccccc2C[C@H]1C(=O)O,-0.26

# System: HeLa
# Experiment: MALAT1 nuclear FISH intensity, robust Z-score vs DMSO; higher = more nuclear MALAT1 lncRNA, active = -3 or less
# Conditions: 10 µM; 6 h
row,SMILES,MALAT1 nuclear FISH intensity
1,CCNC(=O)CCC/C=C\C[C@@H]1[C@@H](/C=C/[C@@H](O)CCc2ccccc2)[C@H](O)C[C@@H]1O [Bimatoprost],0.451 (inactive)
2,CCCCCCCCCCCCC/C=C/[C@@H](O)[C@@H](N)CO [Sphingosine],-0.118 (inactive)
3,CC(=O)NCCc1c(Cc2ccccc2)[nH]c2ccccc12 [Luzindole],-0.745 (inactive)
4,CCc1c2c(nc3ccc(OC(=O)N4CCC(N5CCCCC5)CC4)cc13)-c1cc3c(c(=O)n1C2)COC(=O)[C@]3(O)CC [Irinotecan (hydrochloride)],1.21 (inactive)
5,COc1cc2nc(N3CCN(C(=O)C4CCCO4)CC3)nc(N)c2cc1OC (centres undefined),-0.488 (inactive)
6,C#C[C@]1(O)CC[C@H]2[C@@H]3CCc4cc(O)ccc4[C@H]3CC[C@@]21C [Ethinyl estradiol],0.718 (inactive)
7,CC1=C(/C=C/C(C)=C/C=C/C(C)=C\C(=O)O)C(C)(C)CCC1 [Isotretinoin (13-Cis-Retinoic Acid)],-0.557 (inactive)
8,CC(C)OC(=O)C(C)(C)Oc1ccc(C(=O)c2ccc(Cl)cc2)cc1 [Fenofibrate],-0.495 (inactive)
9,C#C[C@]1(O)CC[C@H]2[C@@H]3CCC4=CC(=O)CC[C@@H]4[C@H]3C(=C)C[C@@]21CC [Etonogestrel],0.892 (inactive)
10,CN(C)CCC=C1c2ccccc2C=Cc2ccccc21,-0.585 (inactive)
11,CC(C)(C)NC[C@H](O)COc1cccc2c1CCCC2=O,-0.402 (inactive)
12,Cc1ccc2c(c1)C(=O)C1(O)CCN(c3ccccc3)C1=N2 (centres undefined) [Blebbistatin],-1.33 (inactive)
13,OC[C@H]1NC[C@H](O)[C@@H](O)[C@@H]1O [1-Deoxynojirimycin],-0.641 (inactive)
14,C[C@@H]1NC(=O)[C@@H](N)CNC(=O)[C@H](C2CCNC(=N)N2)NC(=O)/C(=C/NC(N)=O)NC(=O)[C@H](CNC(=O)CC(N)CCCN)NC1=O.N=C1NCC[C@H]([C@@H]2NC(=O)/C(=C/NC(N)=O)NC(=O)[C@H](CNC(=O)C[C@@H](N)CCCN)NC(=O)[C@H](CO)NC(=O)[C@@H](N)CNC2=O)N1 [Capreomycin Disulfate],0.502 (inactive)
15,CCCCC[C@H](O)/C=C/[C@H]1[C@H](O)CC(=O)[C@@H]1C/C=C\CCCC(=O)O [Dinoprostone],0.586 (inactive)
16,CC(=O)N[C@@H](CS)C(=O)O [Acetylcysteine],-1.06 (inactive)
17,C[C@H]1[C@H](NC(=O)/C(=N\OC(C)(C)C(=O)O)c2csc(N)n2)C(=O)N1S(=O)(=O)O [Aztreonam],0.0374 (inactive)
18,CCCCC/C=C\C/C=C\C/C=C\C/C=C\CCCC(=O)O[C@H](COCCCCCCCCCCCCCCCC)COP(=O)([O-])OCC[N+](C)(C)C [Arachidonoyl-PAF],0.705 (inactive)
19,CCC(C)[C@H](NC(=O)[C@H](CCCCN)NC(=O)[C@H](CCCCN)NC(=O)[C@H](C)NC(=O)[C@H](CC(C)C)NC(=O)[C@H](C)NC(=O)[C@H](C)NC(=O)[C@H](CC(C)C)NC(=O)[C@H](C)NC(=O)[C@H](CCCCN)NC(=O)[C@H](CC(C)C)NC(=O)[C@H](CC(N)=O)NC(=O)[C@@H](N)[C@@H](C)CC)C(=O)N[C@@H](CC(C)C)C(N)=O (some centres undefined) [Mastoparan],-2.49 (inactive)
20,CCCCCCCCCCCCCCCCOCC(CO)OC(C)=O (centres undefined) [1-Hexadecyl-2-O-acetyl-glycerol],0.86 (inactive)
21,COc1ccc(Cl)cc1C(=O)NCCc1ccc(S(=O)(=O)NC(=O)NC2CCCCC2)cc1 [Glyburide],-0.00626 (inactive)
